Reference: ChEMBL document CHEMBL3988442, “University of Dundee, Small-Polar-MMV Screening Library” (2021)
For some assays here: Entries with a potency or affinity are not part of this list.

Legend:
Parameters in all cases: scale not given: direction of the effect not stated beside the values
[1] = target: Protein translocase subunit SecA (Escherichia coli (strain K12)) (UniProt P10408); test: Assay to Identify E. coli SecA ATPase Inhibitors; format: functional; conditions: 30 µM
[2] = target: T1, Ubiquitin-activating enzyme e1, putative (Leishmania donovani (strain BPK282A1)) (UniProt E9BSI1); test: Leishmania donovani Ubiquitin Activating Enzyme (LdE1); format: functional; conditions: 30 µM
T1 sequence (whole entry): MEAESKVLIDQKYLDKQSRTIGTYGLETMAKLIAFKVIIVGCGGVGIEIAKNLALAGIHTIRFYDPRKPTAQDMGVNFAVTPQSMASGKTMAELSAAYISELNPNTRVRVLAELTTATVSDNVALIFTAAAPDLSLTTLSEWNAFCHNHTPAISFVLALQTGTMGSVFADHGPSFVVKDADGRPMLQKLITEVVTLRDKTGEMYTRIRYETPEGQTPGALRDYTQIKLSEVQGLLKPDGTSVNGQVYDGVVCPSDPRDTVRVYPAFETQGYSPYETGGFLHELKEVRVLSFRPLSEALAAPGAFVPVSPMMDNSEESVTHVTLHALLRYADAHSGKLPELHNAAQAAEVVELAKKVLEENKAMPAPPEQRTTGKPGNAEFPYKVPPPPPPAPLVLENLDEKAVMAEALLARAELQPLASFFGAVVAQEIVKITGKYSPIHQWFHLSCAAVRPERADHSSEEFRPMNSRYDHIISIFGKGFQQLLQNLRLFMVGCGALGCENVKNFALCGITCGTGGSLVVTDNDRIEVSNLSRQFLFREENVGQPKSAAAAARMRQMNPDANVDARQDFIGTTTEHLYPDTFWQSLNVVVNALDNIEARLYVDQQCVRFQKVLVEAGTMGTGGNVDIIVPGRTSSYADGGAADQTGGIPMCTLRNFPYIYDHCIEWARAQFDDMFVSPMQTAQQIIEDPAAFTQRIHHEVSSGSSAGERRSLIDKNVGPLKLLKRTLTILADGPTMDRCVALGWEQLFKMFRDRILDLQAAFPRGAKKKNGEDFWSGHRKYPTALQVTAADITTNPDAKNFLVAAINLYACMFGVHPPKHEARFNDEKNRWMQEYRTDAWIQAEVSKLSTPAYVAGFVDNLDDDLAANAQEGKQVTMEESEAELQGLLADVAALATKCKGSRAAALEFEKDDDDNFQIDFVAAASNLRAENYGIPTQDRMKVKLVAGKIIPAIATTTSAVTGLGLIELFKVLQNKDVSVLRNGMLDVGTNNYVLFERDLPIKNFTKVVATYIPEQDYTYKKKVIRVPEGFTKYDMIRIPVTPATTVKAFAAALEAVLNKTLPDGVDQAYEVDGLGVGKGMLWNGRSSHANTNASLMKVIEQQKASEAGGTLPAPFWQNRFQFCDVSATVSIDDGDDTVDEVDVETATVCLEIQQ

[3] = target: Sialic acid-binding Ig-like lectin 9 (Homo sapiens) (UniProt Q9Y336); test: Hs-Siglec9 ALPHAscreen SOP 20170721; conditions: 10 µM
Sialic acid-binding Ig-like lectin 9 (Homo sapiens), sequence (Q9Y336 whole entry): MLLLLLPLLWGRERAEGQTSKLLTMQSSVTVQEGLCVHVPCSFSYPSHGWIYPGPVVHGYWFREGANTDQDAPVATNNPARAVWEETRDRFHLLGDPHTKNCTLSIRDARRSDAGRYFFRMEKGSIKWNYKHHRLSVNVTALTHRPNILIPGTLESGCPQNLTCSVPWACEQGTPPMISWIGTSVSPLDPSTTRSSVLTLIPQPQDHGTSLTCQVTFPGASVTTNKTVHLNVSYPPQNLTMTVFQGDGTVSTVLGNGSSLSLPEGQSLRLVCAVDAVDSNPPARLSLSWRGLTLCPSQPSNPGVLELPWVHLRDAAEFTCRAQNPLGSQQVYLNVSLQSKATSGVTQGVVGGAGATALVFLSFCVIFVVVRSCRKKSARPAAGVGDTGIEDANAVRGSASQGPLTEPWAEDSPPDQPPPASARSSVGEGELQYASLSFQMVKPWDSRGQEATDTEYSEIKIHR

[4] = system: Trypanosoma cruzi; test: Trypanosoma cruzi phosphomannomutase and mannose-1-phosphate guanylyltransferase assay; format: functional; conditions: 10 µM
[5] = target: T2, Arginase-2, mitochondrial (Homo sapiens) (UniProt P78540); test: in vitro enzyme assay to detect the production of urea directly proportional to the activity of Arginase II; format: functional; conditions: 33.3 µM; note: in the data most compounds retested in dose-response had high values
T2 sequence (whole entry): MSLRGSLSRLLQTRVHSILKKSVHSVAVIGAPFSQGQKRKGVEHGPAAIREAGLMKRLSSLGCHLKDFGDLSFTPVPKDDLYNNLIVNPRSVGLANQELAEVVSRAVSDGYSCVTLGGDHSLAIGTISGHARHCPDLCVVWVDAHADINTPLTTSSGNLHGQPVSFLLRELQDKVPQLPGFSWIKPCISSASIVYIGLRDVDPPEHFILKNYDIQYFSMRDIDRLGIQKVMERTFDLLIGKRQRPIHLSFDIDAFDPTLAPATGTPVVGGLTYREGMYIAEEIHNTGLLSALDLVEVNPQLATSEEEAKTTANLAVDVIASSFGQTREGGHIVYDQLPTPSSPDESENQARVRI

[6] = target: T3, Proteasome subunit beta (Trypanosoma cruzi) (UniProt O96673); test: Trypanosoma cruzi proteasome chymotrypsin-like activity (TcProtChymo) assay.; note: in the data most compounds retested in dose-response had high values; format: functional; conditions: 9.37 µM
T3 sequence (whole entry): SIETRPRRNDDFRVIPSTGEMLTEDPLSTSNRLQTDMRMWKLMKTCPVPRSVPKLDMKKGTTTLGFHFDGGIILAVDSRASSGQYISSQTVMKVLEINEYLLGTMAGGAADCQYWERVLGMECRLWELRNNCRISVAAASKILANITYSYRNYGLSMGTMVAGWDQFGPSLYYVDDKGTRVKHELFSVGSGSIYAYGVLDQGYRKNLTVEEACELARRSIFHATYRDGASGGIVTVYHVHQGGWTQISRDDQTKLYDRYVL

[7] = species: Homo sapiens; test: To identify inhibition of the IFN signalling (Jak-Stat) pathway via expression of an eGFP reporter gene under the control of an IFN-stimulated response element (ISRE) containing MxA promoter.; format: functional; conditions: 30 µM
[8] = target: T4, Tyrosyl-tRNA synthetase, putative (Trypanosoma cruzi (strain CL Brener)) (UniProt Q4DSP6); test: Trypanosoma cruzi tyrosyl tRNA synthetase (TcYRS) _High Tyrosine SOP; format: functional; conditions: 30 µM; note: in the data most compounds retested in dose-response had high values
T4 sequence (whole entry): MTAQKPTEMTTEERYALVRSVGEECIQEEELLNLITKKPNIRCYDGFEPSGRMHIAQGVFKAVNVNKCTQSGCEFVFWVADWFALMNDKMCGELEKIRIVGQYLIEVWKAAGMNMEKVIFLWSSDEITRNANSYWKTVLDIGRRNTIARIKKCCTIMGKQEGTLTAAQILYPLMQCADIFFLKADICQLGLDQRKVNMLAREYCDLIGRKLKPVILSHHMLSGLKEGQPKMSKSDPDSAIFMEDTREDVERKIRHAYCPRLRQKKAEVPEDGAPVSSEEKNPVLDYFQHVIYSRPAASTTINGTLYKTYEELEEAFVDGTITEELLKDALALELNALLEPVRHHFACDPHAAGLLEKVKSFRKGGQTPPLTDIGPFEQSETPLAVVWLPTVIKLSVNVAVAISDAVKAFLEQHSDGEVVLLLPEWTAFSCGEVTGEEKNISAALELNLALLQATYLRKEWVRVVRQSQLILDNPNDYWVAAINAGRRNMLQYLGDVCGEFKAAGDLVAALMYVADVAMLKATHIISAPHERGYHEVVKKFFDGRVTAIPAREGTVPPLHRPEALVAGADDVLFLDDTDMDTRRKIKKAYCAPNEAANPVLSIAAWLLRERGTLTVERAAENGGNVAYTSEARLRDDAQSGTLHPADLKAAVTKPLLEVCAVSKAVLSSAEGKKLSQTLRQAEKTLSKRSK

[9] = target: T4, Tyrosyl-tRNA synthetase, putative (Trypanosoma cruzi (strain CL Brener)); test: Trypanosoma cruzi tyrosyl tRNA synthetase (TcYRS) SOP; format: functional; conditions: 30 µM
[10] = target: Chromo domain-containing protein 1 (Saccharomyces cerevisiae (strain ATCC 204508 / S288c) (Baker's yeast)) (UniProt P32657); test: ScCHD-1 Enzyme Inhibition Assay; format: functional; conditions: 30 µM; note: in the data most compounds retested in dose-response had high values
Chromo domain-containing protein 1 (Saccharomyces cerevisiae (strain ATCC 204508 / S288c) (Baker's yeast)), sequence (P32657 whole entry, the tested form may be a part): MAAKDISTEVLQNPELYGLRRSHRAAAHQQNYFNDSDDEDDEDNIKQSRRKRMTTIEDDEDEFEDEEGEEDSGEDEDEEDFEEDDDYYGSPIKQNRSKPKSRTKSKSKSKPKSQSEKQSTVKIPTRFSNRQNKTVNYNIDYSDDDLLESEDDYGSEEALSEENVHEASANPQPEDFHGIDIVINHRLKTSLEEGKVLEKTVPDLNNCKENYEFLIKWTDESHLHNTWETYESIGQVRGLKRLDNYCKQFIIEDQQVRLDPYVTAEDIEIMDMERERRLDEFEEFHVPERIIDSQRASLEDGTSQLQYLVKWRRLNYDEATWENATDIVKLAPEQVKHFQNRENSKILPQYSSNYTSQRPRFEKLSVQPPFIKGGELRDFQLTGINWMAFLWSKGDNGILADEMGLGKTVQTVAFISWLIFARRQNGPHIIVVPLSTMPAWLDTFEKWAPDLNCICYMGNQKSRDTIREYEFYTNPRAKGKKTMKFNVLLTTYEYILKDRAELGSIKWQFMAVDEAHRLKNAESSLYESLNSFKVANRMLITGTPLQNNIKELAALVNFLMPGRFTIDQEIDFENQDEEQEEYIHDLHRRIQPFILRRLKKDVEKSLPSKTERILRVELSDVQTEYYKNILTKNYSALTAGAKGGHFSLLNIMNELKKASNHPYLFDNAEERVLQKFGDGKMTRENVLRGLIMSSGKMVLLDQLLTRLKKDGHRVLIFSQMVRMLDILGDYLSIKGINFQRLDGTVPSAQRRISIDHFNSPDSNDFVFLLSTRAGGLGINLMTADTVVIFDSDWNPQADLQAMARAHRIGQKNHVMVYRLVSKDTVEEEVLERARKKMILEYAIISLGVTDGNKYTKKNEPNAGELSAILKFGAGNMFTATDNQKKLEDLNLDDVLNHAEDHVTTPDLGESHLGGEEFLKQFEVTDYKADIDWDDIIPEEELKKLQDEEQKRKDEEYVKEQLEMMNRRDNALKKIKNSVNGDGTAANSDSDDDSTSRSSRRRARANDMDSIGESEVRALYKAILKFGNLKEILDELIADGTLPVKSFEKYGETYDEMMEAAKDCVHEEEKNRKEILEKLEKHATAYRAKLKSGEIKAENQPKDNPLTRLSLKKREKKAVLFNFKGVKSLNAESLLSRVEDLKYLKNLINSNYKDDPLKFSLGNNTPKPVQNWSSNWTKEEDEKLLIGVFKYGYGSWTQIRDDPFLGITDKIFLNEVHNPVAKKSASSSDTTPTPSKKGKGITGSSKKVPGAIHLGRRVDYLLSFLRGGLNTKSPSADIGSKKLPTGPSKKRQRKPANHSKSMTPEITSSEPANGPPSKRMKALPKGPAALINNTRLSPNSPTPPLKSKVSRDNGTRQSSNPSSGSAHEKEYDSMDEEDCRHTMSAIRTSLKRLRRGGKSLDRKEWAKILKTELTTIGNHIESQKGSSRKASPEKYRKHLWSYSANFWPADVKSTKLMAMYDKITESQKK

Protein translocase subunit SecA (Escherichia coli (strain K12)), sequence (P10408 whole entry): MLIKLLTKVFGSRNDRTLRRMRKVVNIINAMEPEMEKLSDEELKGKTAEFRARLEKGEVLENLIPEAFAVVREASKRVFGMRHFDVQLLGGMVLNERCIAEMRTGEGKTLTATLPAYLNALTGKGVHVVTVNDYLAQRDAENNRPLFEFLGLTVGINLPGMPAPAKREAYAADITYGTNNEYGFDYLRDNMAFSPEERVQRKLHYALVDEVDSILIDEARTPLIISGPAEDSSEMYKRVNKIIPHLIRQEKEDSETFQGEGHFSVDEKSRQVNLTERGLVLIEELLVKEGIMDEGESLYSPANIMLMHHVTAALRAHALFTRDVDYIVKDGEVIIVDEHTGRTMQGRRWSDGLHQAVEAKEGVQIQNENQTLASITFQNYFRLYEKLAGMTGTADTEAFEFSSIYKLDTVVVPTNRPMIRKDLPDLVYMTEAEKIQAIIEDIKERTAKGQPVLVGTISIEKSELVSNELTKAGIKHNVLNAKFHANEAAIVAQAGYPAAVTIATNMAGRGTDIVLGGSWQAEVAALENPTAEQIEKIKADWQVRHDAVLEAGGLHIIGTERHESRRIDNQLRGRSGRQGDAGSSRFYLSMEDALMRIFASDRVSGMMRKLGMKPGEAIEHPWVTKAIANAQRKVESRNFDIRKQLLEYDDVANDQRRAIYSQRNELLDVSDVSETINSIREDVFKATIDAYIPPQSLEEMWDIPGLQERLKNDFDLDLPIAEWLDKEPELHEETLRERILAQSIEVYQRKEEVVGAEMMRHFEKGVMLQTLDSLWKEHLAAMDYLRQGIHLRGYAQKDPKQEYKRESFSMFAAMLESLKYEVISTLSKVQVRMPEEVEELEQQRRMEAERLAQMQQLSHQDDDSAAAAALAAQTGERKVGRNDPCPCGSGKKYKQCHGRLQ

SMILES | Percent Effect [1] | Percent Effect [2] | Percent Effect [3] | Percent Effect [4] | Percent Effect [5] | Percent Effect [6] | Percent Effect [7] | Percent Effect [8] | Percent Effect [9] | Percent Effect [10]
CN(Cc1nc2c(cnn2C)c(=O)[nH]1)Cc1ccc(F)cc1F | -0.314% | 20.5% | -17.8% | 2.72% | -2.05% | 16.8% | 3.63% | 7.18% | 25.3% | -5.98%
CN(C)Cc1ccc(C2CCCCN2C(=O)c2cccc(CO)n2)cc1 (stereo not given) | -5.85% | 13.5% | 26.3% | 9.8% | 23.4% | 9.25% | 8.84% | 6.92% | 14.6% | 80.3%
COCCC(=O)N1C[C@H]2CN(Cc3cccc(C)n3)C(=O)[C@H]2C1 | -1.95% | 3.9% | -4.82% | -0.563% | 2.74% | 0.0858% | -13.5% | 7.73% | 7.5% | -4.73%
Cn1nc2c(cc1=O)CN(Cc1nnc(C3CC3)o1)CC2 | -3.12% | 51.3% | -13.6% | -6.29% | 0.41% | 6.91% | 36.5% | -11% | -6.02% | -6.1%
O=S(=O)(c1ccccc1)N1CCCCC1c1cc[nH]n1 (stereo not given) | -1.23% | 9.33% | -5.11% | -6.71% | -1.77% | 13.5% | 19.2% | -3.17% | 0% | -28%
N#Cc1ccccc1OCCN1CCn2c(nnc2C2CC2)C1 | 1.03% | 2.67% | -0.123% | -0.602% | -0.444% | 5.85% | -1.08% | 2.63% | 2.56% | -0.472%
CCN(Cc1cccc2c1OCO2)C(=O)NC1CC1 | -0.28% | 13% | 9.18% | 1.68% | -7.17% | 1.75% | 3.66% | 3.92% | 28.2% | -7.71%
Cc1cc(NCc2cc3n(n2)CCCN(C(=O)N(C)C)C3)ncn1 | -14.3% | 2.7% | 3.53% | -1.84% | 1.05% | 3.42% | 4.33% | 1.6% | 4.88% | 0.382%
CN(C)CCOCC1CN(Cc2ccsc2)Cc2ccnn2C1 (stereo not given) | -2.84% | -1.3% | 1.33% | -3.41% | -1.62% | 2.21% | -1.71% | 1.58% | 2.56% | 0.0554%
CCc1ccsc1C(=O)N1CCN(CC(O)CC)CC1 (stereo not given) | -2.73% | 7.79% | 4.04% | 4.66% | -3.48% | 0.877% | -8.47% | 2.94% | 21.2% | -7.9%
CC(NC(=O)N1CCN(CCc2ccccc2)CC1)c1nncn1C (stereo not given) | -5.57% | 5.33% | 0.0136% | 3.41% | 0.444% | 7.55% | 13.6% | 2.63% | -20.5% | -8.2%
